According to the supplement of paper PMC12645437, “Orthogonal IMiD-Degron Pairs Induce Selective Protein Degradation in Cells” (ACS Chemical Biology, 2025):
Over roughly 8,300 sequences, “log2 fold change of degron read counts, EGFP-low vs EGFP+ sorted cells (limma voom), compound-induced degradation” has its median near -1.1; the highest 2% begin near 3.2. What follows is part of a selection rich in the highest values, with near analogues and random picks from the rest.

T1: CRBN, Q96SW2
T1 chain: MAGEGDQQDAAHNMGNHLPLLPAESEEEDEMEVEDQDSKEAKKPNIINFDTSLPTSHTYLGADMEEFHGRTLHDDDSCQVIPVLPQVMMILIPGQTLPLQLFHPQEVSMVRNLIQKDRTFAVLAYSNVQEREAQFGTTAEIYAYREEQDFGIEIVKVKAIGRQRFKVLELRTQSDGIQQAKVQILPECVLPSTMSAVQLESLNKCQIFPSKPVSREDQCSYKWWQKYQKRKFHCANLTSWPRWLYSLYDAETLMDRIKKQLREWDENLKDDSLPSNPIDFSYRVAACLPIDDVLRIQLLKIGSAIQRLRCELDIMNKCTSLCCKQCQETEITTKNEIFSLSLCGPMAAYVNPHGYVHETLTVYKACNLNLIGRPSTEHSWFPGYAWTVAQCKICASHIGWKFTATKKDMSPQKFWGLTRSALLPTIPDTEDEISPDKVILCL

B1: 46F_47S_49D_50I_52G_53A_54A_55F_67L_, Q9UKT9 (peptide)
chain: FSCDICGAAFTQKGNLLRHIKL
B2: 46F_47K_49P_50I_52G_53A_54Q_55F_67L_, Q9UKT9 (peptide)
chain: FKCPICGAQFTQKGNLLRHIKL
B3: 46F_47A_49P_50I_52G_53A_54Q_55F_67L_, Q9UKT9 (peptide)
chain: FACPICGAQFTQKGNLLRHIKL
B4: 46F_47R_49P_50I_52G_53A_54Q_55F_67L_, Q9UKT9 (peptide)
chain: FRCPICGAQFTQKGNLLRHIKL
B5: 46F_47S_49P_50I_52G_53A_54Q_55F_67L_, Q9UKT9 (peptide)
chain: FSCPICGAQFTQKGNLLRHIKL
B6: 46F_47M_49P_50I_52G_53A_54Q_55F_67L_, Q9UKT9 (peptide)
chain: FMCPICGAQFTQKGNLLRHIKL
B7: 46F_47W_49P_50I_52G_53A_54Q_55F_67L_, Q9UKT9 (peptide)
chain: FWCPICGAQFTQKGNLLRHIKL
B8: 46F_47F_49P_50I_52G_53A_54Q_55F_67L_, Q9UKT9 (peptide)
chain: FFCPICGAQFTQKGNLLRHIKL
B9: 46F_47V_49P_50I_52G_53A_54Q_55F_67L_, Q9UKT9 (peptide)
chain: FVCPICGAQFTQKGNLLRHIKL
B10: 46F_47T_49P_50I_52G_53A_54Q_55F_67L_, Q9UKT9 (peptide)
chain: FTCPICGAQFTQKGNLLRHIKL
B11: 46F_47E_49P_50I_52G_53A_54Q_55F_67L_, Q9UKT9 (peptide)
chain: FECPICGAQFTQKGNLLRHIKL
B12: 46F_47I_49P_50I_52G_53A_54Q_55F_67L_, Q9UKT9 (peptide)
chain: FICPICGAQFTQKGNLLRHIKL
B13: 46F_47Y_49P_50I_52G_53A_54Q_55F_67L_, Q9UKT9 (peptide)
chain: FYCPICGAQFTQKGNLLRHIKL

Molecular target: T1, CRBN, Q96SW2
Assay: log2 fold change of degron read counts, EGFP-low vs EGFP+ sorted cells (limma voom), compound-induced degradation; higher = more compound-induced degradation of the degron-EGFP fusion; degrons are variants of IKZF1/3 zinc finger 2; compound dose not given here
Settings: Jurkat, 18 h
[1] = compound: compound 19 (5-tert-butyl-thalidomide)
[2] = compound: compound 22 (5-morpholino-thalidomide)
[3] = compound: compound 33 (diphenyl IMiD analogue)
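Also: pooled lentiviral library of zinc finger degron-EGFP fusions in mCherry-positive Jurkat cells, FACS-sorted after compound exposure, with degron abundance counted by next-generation sequencing.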

Sequence	log2 fold change of degron read counts [1]	log2 fold change of degron read counts [2]	log2 fold change of degron read counts [3]	log2 fold change of degron read counts (compound: thalidomide)
B1	2.34	2.19	1.4	0.487
B2	-0.0361	-1.47	-1.09	0.0895
B3	3.33	2.33	1.68	1.29
B4	-0.000477	0.626	1.17	1.41
B5	2.37	2.25	1.87	1.54
B6	0.245	1.26	2.62	1.97
B7	3.01	3.69	2.52	1.76
B8	3.07	3.66	2.49	1.8
B9	0.269	3.03	2.65	2.8
B10	0.221	2.57	2.32	3.06
B11	-0.254	-0.469	2.11	2.88
B12	-0.147	2.86	2.84	2.97
B13	3.2	3.56	2.65	1.7
